Source: PubChem BioAssay
PfGluPho inh = PfG6PD (Plasmodium falciparum) enzyme inhibition; inhibition, % at 20 µM; 0.78% of 350,000 active; PfGluPho enzyme, NADPH resazurin-diaphorase fluorescence;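 active = inhibition reaching at least a set limit at 20 µM in the primary screen, cut at about 59% in these data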
PfGluPho conf = PfG6PD inhibition, single-dose confirmed. shares compounds with PfGluPho inh. recombinant PfGluPho, NADPH-diaphorase-resazurin fluorescence. inhibition, % at 20 µM. 34% of 2,400 active. AID 504753;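 active = inhibition of at least 50% at 20 µM in any single replicate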
Diaph ctr 10uM = inhibits diaphorase or oxidizes, flagging false PfG6PD hits | diaphorase-coupled resazurin reduction, fluorescence, NADPH 10 uM | shares compounds with PfGluPho inh | inhibition, % at 20 µM | 39% of 820 active;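 active = average inhibition reaching 50% or more with the compound at 20 µM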;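 also: resorufin red fluorescence formed as diaphorase reduces resazurin using NADPH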
Diaphorase 30uM = counter-screen for P. falciparum G6PD inhibitors: diaphorase inhibitors, oxidizers; shares compounds with PfGluPho inh; Diaphorase/resazurin coupled assay, resorufin fluorescence, 30 uM NADPH; inhibition, % at 20 µM; 29% of 820 active;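 active = inhibition averaging 50% or more, tested at 20 µM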
A number is an active result; i = inactive; nt = no result given. This excerpt belongs to a sample that is enriched for hits.

SMILES	PfGluPho inh	PfGluPho conf	others
O=C1NC(=S)SC1=Cc1ccc(N(CCCl)CCCl)cc1	i	nt
CN1CCN(Cc2cn(C)c3ccccc23)CC1CCO (centres undefined)	i	nt
CN1CCc2cc3c(c4c2C1Cc1ccccc1-4)OCO3 (centres undefined)	88.9	i
COc1cc(/C=C/c2nc3ccccc3c(=O)n2-c2ccccc2O)ccc1O	84.3	i
CC1=C(O)C(=O)C=C2C1=CC=C1C2(C)CCC2(C)C3CC(C)(C(=O)O)CCC3(C)CCC12C (centres undefined)	80.5	71.1	Diaph ctr 10uM=i;Diaphorase 30uM=i
COc1ccc(OC)c(CNCCc2ccc(OC)c(OC)c2)c1	i	nt
COc1cc(/C=C/c2nc3ccccc3c(=O)n2-c2cccc(O)c2)ccc1O	i	nt
CCN(CC)C(=O)c1ccc(NC(=O)CNC(C)c2cccc3ccccc23)cc1 (centres undefined)	i	nt
